Results filed as inconclusive are left out. The source made the active and inactive calls. Unless noted, the call rests on the fitted dose curve; in most records, active means well fitted curve in the direction sought with a large enough effect in the repeat runs; inconclusive means weak or mixed curves; inactive means no such curve, though single readings can be large; an effect the other way counts as inactive or inconclusive.
Columns and labels:
[1] = qHTS assay to identify aromatase inhibitors - cell viability counter screen (AID 743084);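 further: cells stimulated with testosterone during compound exposure; nearly all actives have a fitted effect of over 55% in size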
[2] = molecular target: Aryl hydrocarbon receptor (Homo sapiens) (UniProt P35869); experiment: qHTS assay to identify small molecule that activate the aryl hydrocarbon receptor (AhR) signaling pathway (AID 743085);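 further: HG2L7.5c1 human HepG2 liver cells with stably integrated DRE-driven firefly reporter; series mostly up to about 70 µM; nearly all actives have a fitted effect of over 15% in size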
Chain of Aryl hydrocarbon receptor (Homo sapiens) (P35869 whole entry, looked up): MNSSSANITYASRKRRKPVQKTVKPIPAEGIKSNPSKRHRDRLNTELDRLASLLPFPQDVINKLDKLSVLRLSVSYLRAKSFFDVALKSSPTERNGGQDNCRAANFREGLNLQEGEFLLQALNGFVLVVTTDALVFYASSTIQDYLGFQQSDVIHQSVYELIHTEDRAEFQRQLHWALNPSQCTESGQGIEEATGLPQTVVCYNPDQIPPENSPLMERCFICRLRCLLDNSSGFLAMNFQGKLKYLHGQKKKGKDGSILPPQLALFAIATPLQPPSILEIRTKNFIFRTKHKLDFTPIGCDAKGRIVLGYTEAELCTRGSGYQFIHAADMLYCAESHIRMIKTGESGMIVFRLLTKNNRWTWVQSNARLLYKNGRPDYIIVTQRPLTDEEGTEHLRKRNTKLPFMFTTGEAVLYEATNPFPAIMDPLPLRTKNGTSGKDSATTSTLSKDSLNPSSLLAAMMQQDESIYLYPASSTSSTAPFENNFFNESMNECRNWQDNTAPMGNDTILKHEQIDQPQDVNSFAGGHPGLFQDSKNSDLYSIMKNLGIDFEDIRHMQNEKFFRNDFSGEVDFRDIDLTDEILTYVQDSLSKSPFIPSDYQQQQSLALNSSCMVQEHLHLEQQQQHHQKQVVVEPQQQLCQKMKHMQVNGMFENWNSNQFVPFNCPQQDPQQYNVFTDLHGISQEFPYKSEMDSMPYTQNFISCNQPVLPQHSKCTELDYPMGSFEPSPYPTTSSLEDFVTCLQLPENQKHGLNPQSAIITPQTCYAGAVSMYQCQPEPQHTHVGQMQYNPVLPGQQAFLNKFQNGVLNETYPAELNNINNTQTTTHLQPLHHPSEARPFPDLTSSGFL
Procedure, shortened: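 Luminescence read-out: ONE-Glo reagent, 30 min at room temperature, in HG2L7.5c1 HepG2 reporter cells treated 24 h at 37C. Viability was measured beforehand by CellTiter-Fluor fluorescence after 30 min at 37C.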

[3] = qHTS assay to identify small molecule that activate the aryl hydrocarbon receptor (AhR) signaling pathway - cell viability counter screen (AID 743086);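 further: HepG2 liver cells carrying the AhR DRE luciferase reporter; series mostly up to about 70 µM; nearly all actives have a fitted effect of over 45% in size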
Procedure, shortened: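 HepG2-AhR-luc (HG2L7.5c1) cells, 4000/well, were preincubated 5 h at 37C, exposed to compound in qHTS format for 24 hr at 37C, then given CellTiter-Fluor for 30 min; viability was read as fluorescence in the reporter wells.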

[4] = molecular target: Peroxisome proliferator-activated receptor gamma (Homo sapiens) (UniProt P37231); experiment: qHTS assay to identify small molecule agonists of the peroxisome proliferator-activated receptor gamma (PPARg) signaling pathway (AID 743094; active means well fitted activation curve with a large enough effect in the signal ratio in the repeat runs, not every such curve was filed as active; the % refers to the signal ratio)
Chain of Peroxisome proliferator-activated receptor gamma (Homo sapiens) (P37231 whole entry, looked up): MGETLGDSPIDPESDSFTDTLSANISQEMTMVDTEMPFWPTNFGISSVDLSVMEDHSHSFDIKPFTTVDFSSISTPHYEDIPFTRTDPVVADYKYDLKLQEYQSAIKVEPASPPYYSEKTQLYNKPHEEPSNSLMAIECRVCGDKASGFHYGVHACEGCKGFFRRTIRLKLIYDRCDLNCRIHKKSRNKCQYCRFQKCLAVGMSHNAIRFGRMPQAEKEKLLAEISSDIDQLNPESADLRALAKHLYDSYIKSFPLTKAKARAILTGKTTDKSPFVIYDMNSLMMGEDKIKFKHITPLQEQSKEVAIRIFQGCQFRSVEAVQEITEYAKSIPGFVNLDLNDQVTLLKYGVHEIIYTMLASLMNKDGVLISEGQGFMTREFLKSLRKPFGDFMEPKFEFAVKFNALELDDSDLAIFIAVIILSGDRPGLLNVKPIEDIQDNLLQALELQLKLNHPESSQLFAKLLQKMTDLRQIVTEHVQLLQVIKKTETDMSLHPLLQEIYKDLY
Procedure, shortened: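 Cell-based bla reporter, HEK293H background, PPARg-driven UAS. Pre-incubation 5 h, 37C, 5% CO2. Compound 17 h, 37C. Substrate 1 h RT; fluorescence.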

[5] = qHTS assay to identify small molecule antagonists of the peroxisome proliferator-activated receptor gamma (PPARg) signaling pathway - cell viability counter screen (AID 743194); further: nearly all actives have a fitted effect of over 55% in size
Procedure, shortened: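 PPARg-UAS-bla HEK293H cells were plated, rested 5 h at 37 C, then treated with compounds plus rosiglitazone (50 nM final) for 17 h at 37 C; viability was then read by CellTiter-Glo luminescence after 30 min at room temperature.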

[6] = qHTS assay for small molecule agonists of the antioxidant response element (ARE) signaling pathway (AID 743202; active means well fitted activation curve with a large enough effect in the signal ratio in the repeat runs, not every such curve was filed as active; the % refers to the signal ratio)
Procedure, shortened: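 Following a 16 h, 37 C exposure of reporter HepG2 cells (ARE-driven beta-lactamase, 2,000 cells/well) to compounds, FRET substrate was applied for 2 h at room temperature and fluorescence intensity recorded.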

[7] = qHTS assay for small molecule agonists of the antioxidant response element (ARE) signaling pathway - cell viability counter screen (AID 743203; calls by dose curve; further: nearly all actives have a fitted effect of over 55% in size)
Procedure, shortened: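 Measured in the same wells as the beta-lactamase ARE reporter, this read-out is CellTiter-Glo luminescence from HepG2 ARE-bla cells given compounds for 16 hrs.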

[8] = qHTS assay for small molecule activators of the heat shock response signaling pathway - cell viability counter screen (AID 743209); further: nearly all actives have a fitted effect of over 50% in size
Procedure, shortened: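 Same-well multiplex: after 2.5 h room-temperature incubation with LiveBLAzer B/G substrate and fluorescence reading, CellTiter-Glo reagent was added to HSE-bla HeLa cells that had received compound for 5 h at 37 C; luminescence read after 30 min.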

[9] = qHTS assay for small molecule activators of the heat shock response signaling pathway (AID 743210; active means well fitted activation curve with a large enough effect in the signal ratio in the repeat runs, with a control signal flat, not every such curve was filed as active; the % refers to the signal ratio; further: series mostly up to about 63 µM)
Procedure, shortened: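 Heat shock element–beta-lactamase HeLa reporter cells; qHTS with compounds for 5 h at 37 C; detection by FRET substrate fluorescence after 2.5 h at RT.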

[10] = qHTS assay to identify small molecule agonists of the peroxisome proliferator-activated receptor delta (PPARd) signaling pathway - cell viability counter screen (AID 743211); further: nearly all actives have a fitted effect of over 55% in size
Procedure, shortened: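 Read-out: CellTiter-Glo luminescence, 30 min RT, measured in the same wells as the beta-lactamase reporter. Cells: GeneBLAzer PPAR delta UAS-bla HEK293H, 3000 cells/well, compound exposure 17 h at 37C.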

[11] = molecular target: Peroxisome proliferator-activated receptor delta (Homo sapiens) (UniProt Q03181); experiment: qHTS assay to identify small molecule agonists of the peroxisome proliferator-activated receptor delta (PPARd) signaling pathway (AID 743212; calls by dose curve)
Chain of Peroxisome proliferator-activated receptor delta (Homo sapiens) (Q03181 whole entry, looked up): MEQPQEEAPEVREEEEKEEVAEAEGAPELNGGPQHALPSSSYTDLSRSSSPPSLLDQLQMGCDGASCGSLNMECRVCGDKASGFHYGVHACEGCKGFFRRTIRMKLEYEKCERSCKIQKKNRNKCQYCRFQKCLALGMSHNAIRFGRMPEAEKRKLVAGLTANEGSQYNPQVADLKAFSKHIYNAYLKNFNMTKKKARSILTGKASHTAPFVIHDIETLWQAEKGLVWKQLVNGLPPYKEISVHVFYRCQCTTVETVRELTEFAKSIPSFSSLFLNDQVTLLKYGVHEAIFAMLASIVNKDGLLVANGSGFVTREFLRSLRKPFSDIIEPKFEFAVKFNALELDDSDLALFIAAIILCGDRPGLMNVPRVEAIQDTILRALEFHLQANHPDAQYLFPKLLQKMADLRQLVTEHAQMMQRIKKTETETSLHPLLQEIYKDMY
Procedure, shortened: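 Beta-lactamase reporter read by fluorescence (LiveBLAzer B/G FRET, 2 h, room temperature). Test agents, in DMSO, incubated at 37 C with PPARd-bla HEK293H cells.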

[12] = qHTS assay to identify small molecule antagonists of the peroxisome proliferator-activated receptor delta (PPARd) signaling pathway - cell viability counter screen (AID 743213); further: nearly all actives have a fitted effect of over 50% in size
Procedure, shortened: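 HEK293H cells with the PPARd UAS-bla reporter, co-treated 17 h at 37 C with compounds and L165041 (300 nM final), were lysed with CellTiter-Glo. Luminescence indicated viable cell content.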

[13] = molecular target: Peroxisome proliferator-activated receptor delta (Homo sapiens) (UniProt Q03181); experiment: qHTS assay to identify small molecule antagonists of the peroxisome proliferator-activated receptor delta (PPARd) signaling pathway (AID 743215; active means well fitted inhibition curve with a large enough effect in the signal ratio in the repeat runs, not every such curve was filed as active; the % refers to the signal ratio;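 further: cells stimulated with agonist L165041 at 300 nM final during compound exposure; series mostly up to about 62 µM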)
Procedure, shortened: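 Fluorescence from cleaved LiveBLAzer B/G FRET substrate (2 h, room temperature) reports PPARd-driven beta-lactamase in HEK293H UAS-bla cells. Cells had been treated 17 h at 37 C with compound plus 300 nM final L165041.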

[14] = qHTS assay to identify small molecule agonists of the farnesoid-X-receptor (FXR) signaling pathway - cell viability counter screen (AID 743218); further: nearly all actives have a fitted effect of over 45% in size
Procedure, shortened: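 Readout: CellTiter-Glo luminescence, 30 min RT, multiplexed after the FXR-bla FRET reading. HEK 293T FXR-UAS-bla cells received compound 5 h post-plating and were incubated 16 h at 37 C.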

[15] = qHTS assay to identify small molecule antagonists of the farnesoid-X-receptor (FXR) signaling pathway - cell viability counter screen (AID 743221; active means well fitted cell-killing curve with a large enough effect in the repeat runs, not every such curve was filed as active; further: nearly all actives have a fitted effect of over 50% in size)
Procedure, shortened: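 HEK 293T FXR-bla cells, 5 h pre-incubation; compound + CDCA 50 uM final, 16 h, 37 C; beta-lactamase FRET read first, then CellTiter-Glo luminescence, 30 min RT.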

[16] = molecular target: Vitamin D3 receptor (Homo sapiens) (UniProt P11473); experiment: qHTS assay to identify small molecule agonists of the vitamin D receptor (VDR) signaling pathway (AID 743222; calls by dose curve)
Chain of Vitamin D3 receptor (Homo sapiens) (P11473 whole entry, looked up): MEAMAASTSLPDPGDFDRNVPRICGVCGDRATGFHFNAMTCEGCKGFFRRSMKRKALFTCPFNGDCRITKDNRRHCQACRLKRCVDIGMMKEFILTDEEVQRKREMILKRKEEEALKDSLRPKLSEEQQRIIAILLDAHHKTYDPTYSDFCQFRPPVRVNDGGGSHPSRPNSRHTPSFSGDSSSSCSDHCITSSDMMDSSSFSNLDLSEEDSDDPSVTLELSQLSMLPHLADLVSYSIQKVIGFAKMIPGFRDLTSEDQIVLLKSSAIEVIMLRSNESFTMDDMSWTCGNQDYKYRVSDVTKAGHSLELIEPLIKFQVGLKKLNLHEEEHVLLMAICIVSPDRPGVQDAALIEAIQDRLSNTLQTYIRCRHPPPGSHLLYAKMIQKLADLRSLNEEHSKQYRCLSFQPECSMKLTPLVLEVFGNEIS
Procedure, shortened: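 Following 4 h attachment at 37C, VDR-bla cells (2,000 per well) received DMSO-dissolved compounds or controls. After 16 h incubation, LiveBLAzer B/G FRET substrate was added and fluorescence read 2 h later at room temperature.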

[17] = molecular target: Vitamin D3 receptor (Homo sapiens) (UniProt P11473); experiment: qHTS assay to identify small molecule antagonists of the vitamin D receptor (VDR) signaling pathway (AID 743223; active means well fitted inhibition curve with a large enough effect in the signal ratio in the repeat runs, not every such curve was filed as active; the % refers to the signal ratio)
Procedure, shortened: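 Beta-lactamase reporter read-out: FRET substrate fluorescence after 2 h at room temperature, following 16 h exposure of VDR-bla cells to test compound plus 3 nM (final) 1alpha,25-dihydroxyvitamin D3 agonist at 37C.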

[18] = molecular target: Bile acid receptor (Homo sapiens) (UniProt Q96RI1); experiment: qHTS assay to identify small molecule antagonists of the farnesoid-X-receptor (FXR) signaling pathway (AID 743217; active means well fitted inhibition curve with a large enough effect in the signal ratio in the repeat runs, not every such curve was filed as active; the % refers to the signal ratio)
Chain of Bile acid receptor (Homo sapiens) (Q96RI1 whole entry, looked up): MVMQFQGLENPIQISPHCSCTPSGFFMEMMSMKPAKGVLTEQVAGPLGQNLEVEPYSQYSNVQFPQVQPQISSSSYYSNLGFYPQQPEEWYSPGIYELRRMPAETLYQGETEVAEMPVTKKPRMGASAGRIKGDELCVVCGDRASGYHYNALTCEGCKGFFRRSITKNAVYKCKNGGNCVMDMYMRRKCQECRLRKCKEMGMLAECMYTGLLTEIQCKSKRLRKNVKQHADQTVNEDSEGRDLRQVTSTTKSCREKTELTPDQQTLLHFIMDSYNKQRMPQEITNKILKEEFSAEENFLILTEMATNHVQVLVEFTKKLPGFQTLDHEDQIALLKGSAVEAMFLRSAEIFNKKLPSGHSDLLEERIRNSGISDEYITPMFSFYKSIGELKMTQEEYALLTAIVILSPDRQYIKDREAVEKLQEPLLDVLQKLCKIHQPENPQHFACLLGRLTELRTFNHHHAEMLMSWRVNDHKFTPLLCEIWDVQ
Procedure, shortened: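 FRET fluorescence after 2 h room-temperature LiveBLAzer loading gives the readout. Prior step: FXR-bla HEK 293T cells, seeded and incubated 5 h, received test compounds plus 50 uM final CDCA for 16 h at 37 °C.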

[19] = molecular target: Bile acid receptor (Homo sapiens) (UniProt Q96RI1); experiment: qHTS assay to identify small molecule agonists of the farnesoid-X-receptor (FXR) signaling pathway (AID 743220; active means well fitted activation curve with a large enough effect in the signal ratio in the repeat runs, not every such curve was filed as active; the % refers to the signal ratio)
Procedure, shortened: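 FXR-UAS-bla HEK 293T cells carrying a UAS-driven beta-lactamase reporter were plated for 5 h at 37C/5% CO2, then exposed to DMSO-dissolved Tox21 10K compounds for 16 h at 37C. A LiveBLAzer B/G FRET substrate was loaded for 2 h at room temperature before fluorescence reading.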

Measured: Potency

Nc1ccc(S(=O)(=O)Nc2ccccn2)cc1
inactive: [1] | [2] | [3] | [4] | [5] | [6] | [7] | [8] | [9] | [10] | [11] | [12] | [13] | [14] | [15] | [16]

CCCCC(=O)N(C)C
inactive: [1] | [2] | [3] | [4] | [5] | [6] | [7] | [8] | [9] | [10] | [11] | [12] | [13] | [15] | [16]

CCCCCCCCCCCCOC(C)=O
inactive: [1] | [2] | [3] | [4] | [5] | [6] | [7] | [8] | [9] | [12] | [13] | [14] | [15] | [17]

Cn1c(=O)c2c(ncn2CC2OCCO2)n(C)c1=O
inactive: [1] | [2] | [3] | [4] | [5] | [6] | [7] | [8] | [9] | [10] | [13] | [18] | [19] | [15]

CCCCOC(=O)C(C)OC(=O)CCC (stereo not drawn)
inactive: [1] | [2] | [3] | [4] | [5] | [6] | [7] | [8] | [9] | [10] | [12] | [13] | [14] | [15] | [16]

CCCCCCCC[Si](OCC)(OCC)OCC
inactive: [1] | [2] | [3] | [4] | [5] | [6] | [7] | [8] | [9] | [11] | [12] | [13] | [15] | [16]

CCS(=O)(=O)CCn1c([N+](=O)[O-])cnc1C
inactive: [1] | [2] | [3] | [4] | [5] | [6] | [7] | [8] | [9] | [14] | [15] | [16]

O=C(O)/C=C/c1ccccc1
inactive: [1] | [2] | [3] | [4] | [5] | [6] | [7] | [8] | [10] | [12] | [14] | [15] | [16] | [17]

CCCCCCCCCCC
inactive: [1] | [2] | [3] | [4] | [5] | [7] | [8] | [9] | [10] | [12] | [14] | [15]

C[C@H](CCC(=O)NCC(=O)O)[C@H]1CC[C@H]2[C@@H]3[C@H](O)C[C@@H]4C[C@H](O)CC[C@]4(C)[C@H]3C[C@H](O)[C@]12C
inactive: [1] | [2] | [3] | [4] | [5] | [7] | [8] | [9] | [10] | [12] | [18] | [14] | [19] | [15] | [16] | [17]

C=C(C)[C@@H]1CC[C@@H](C)C[C@@H]1O
inactive: [1] | [2] | [3] | [4] | [5] | [6] | [7] | [8] | [9] | [10] | [12] | [14] | [15]

C=C[C@@H](C)CCC=C(C)C
inactive: [1] | [2] | [3] | [4] | [5] | [6] | [7] | [8] | [9] | [12] | [13] | [15] | [16]
